From PubChem BioAssay AID1117361 (Southern Research Institute, 2015)
Out of some 3,600 compounds screened, about 900 (25%) were called active. The rule behind the calls is not given here. The list is a sample of the results. Results with a measured potency or affinity are listed apart.

Each compound was assayed against Protein Tat (Human immunodeficiency virus type 1 group M subtype B (isolate HXB2)) (UniProt P04608) (assay: inhibitors of Tat binding to TAR RNA, dose response, counter-screen for Vif-APOBEC3G degradation inhibitor project, biochemical, fluorescence polarization, FAM-labeled TAR RNA (AID 1117361)). Settings: outcome: dose series up to 100 µM unless noted; series mostly up to 100 µM; inhibition: at the top concentration.

**Q.** With O=C(CSc1nnc(-c2ccc(F)cc2)o1)Nc1ccc(S(=O)(=O)N2CCCC2)cc1 as the compound, how does the “inhibition” value read?
**A.** 10.8% (inactive)

**Q.** Cc1ccc(C(=O)Nc2cccc(C(=O)O)c2)cc1S(=O)(=O)N1CCOCC1 was tested. Which “inhibition” value did it give?
**A.** 0.68% (inactive)

**Q.** Cc1nnc(NC(=O)c2ccc(C)c(S(=O)(=O)N3CCOCC3)c2)s1 was tested. Which “inhibition” value did it give?
**A.** 3.38% (inactive)

**Q.** Which “inhibition” value does the source give for N#CC(=C1SC=CS1)c1nc(-c2ccccc2)cs1 here?
**A.** 9.55% (inactive)

**Q.** For CCOC(=O)C1CCN(c2ncnc3cc(OC)c(OC)cc23)CC1, which outcome is on record?
**A.** inactive

**Q.** CCOC(=O)C1CCN(Cc2cnc(Oc3ccc(OC)cc3)s2)CC1 was tested. Which “inhibition” value did it give?
**A.** 3.38% (inactive)

**Q.** Which “inhibition” value does the source give for CCOC(=O)CSc1nnc(-c2ccco2)n1C here?
**A.** 17.6% (inactive)

**Q.** CSc1ncccc1C(=O)OCC(=O)N1CCOCC1 was tested. Which outcome did it give?
**A.** inactive

**Q.** CCN(CC)c1ccc(N=Cc2ccc(N(CC)CC)cc2O)cc1 was tested. Which outcome did it give?
**A.** inactive

**Q.** With CCOC(=O)C1C(=O)CC(C)(O)C(C(=O)OCC)C1c1cc(Br)ccc1OC (stereo unspecified) as the compound, how does the “inhibition” value read?
**A.** 4.05% (inactive)

**Q.** COc1cccc(-c2nn3c(-c4ccccn4)nnc3s2)c1 was tested. Which outcome did it give?
**A.** inactive

**Q.** With O=C(CSc1nnc(-c2cccnc2)n1Cc1ccco1)c1ccc(Br)cc1 as the compound, how does the “inhibition” value read?
**A.** 21.6% (inactive)

**Q.** How did the “inhibition” value turn out when N#Cc1ccc(CSc2nnc(Cc3cccs3)n2Cc2ccco2)cc1 was run?
**A.** 26.4% (inactive)

**Q.** For O=C(CCCCn1c(=O)[nH]c2ccsc2c1=O)NCc1cccnc1, which “inhibition” value is on record?
**A.** 4.09% (inactive)

**Q.** How did the outcome turn out when COC(=O)c1cc(=O)nc2sc(-c3ccc(F)cc3)nn12 was run?
**A.** inactive

**Q.** For COc1c(OC(C)=O)ccc(/C=C/c2ccc3ccccc3n2)c1[N+](=O)[O-], which “inhibition” value is on record?
**A.** 4.05% (inactive)

**Q.** COC1=C(OC)C(=O)C(Sc2ccc3ccccc3c2)=CC1=O was tested. Which outcome did it give?
**A.** inactive

**Q.** With CCNC(=O)NC(=O)COC(=O)CNC(=O)COc1ccccc1 as the compound, how does the outcome read?
**A.** inactive

**Q.** Which outcome does the source give for CCOC(=O)CNc1nc(-c2ccncc2)nc2ccccc12 here?
**A.** inactive

**Q.** Which “inhibition” value does the source give for Cc1ccc(NC(=O)C(=O)c2c(-c3ccccc3)cc3ccccn23)cc1S(=O)(=O)N1CCOCC1 here?
**A.** 2.34% (inactive)

**Q.** With O=C(C1CC(c2ccccc2O)=NO1)N1CCCCC1 (stereo unspecified) as the compound, how does the “inhibition” value read?
**A.** 6.76% (inactive)

**Q.** Cc1ccc(NC2=NCCCCC2)cc1C was tested. Which outcome did it give?
**A.** inactive

**Q.** For Oc1ccc(/C=N/N2CCCCC2)c(O)c1, which “inhibition” value is on record?
**A.** 3.67% (inactive)

**Q.** For Cc1ccc(C(C[N+](=O)[O-])Sc2ccc(N)cc2)cc1 (stereo unspecified), which outcome is on record?
**A.** inactive

**Q.** With CCCCc1ccc(NC(=O)CC(C)(C)C)cc1 as the compound, how does the “inhibition” value read?
**A.** 1.65% (inactive)

**Q.** Which outcome does the source give for COC(=O)c1sccc1NC(=O)CC1C(=O)NCCN1C(=O)Nc1ccccc1 (stereo unspecified) here?
**A.** inactive

**Q.** For COc1ccc(C2SCC(C(=O)NCc3ccc(F)cc3)N2C(C)=O)cc1 (stereo unspecified), which outcome is on record?
**A.** inactive

**Q.** O=C(NNC(=O)c1cccnc1)Nc1ccc([N+](=O)[O-])cc1 was tested. Which outcome did it give?
**A.** inactive

**Q.** Which outcome does the source give for CC(C)Cc1cc(C(=O)Nc2cccc(O)c2)no1 here?
**A.** inactive

**Q.** Cc1ccc(S(=O)(=O)C2(C(=O)Nc3cccc(F)c3)CC2)cc1 was tested. Which “inhibition” value did it give?
**A.** 3.38% (inactive)

**Q.** With O=C(Nc1ccc(F)c(Cl)c1)c1cccnc1 as the compound, how does the “inhibition” value read?
**A.** 7.68% (inactive)

**Q.** CN1CCN(C(CNC(=O)c2ccc(Br)o2)c2ccc(F)cc2)CC1 (stereo unspecified) was tested. Which “inhibition” value did it give?
**A.** 3.01% (inactive)

**Q.** CCOc1ccc(C2c3c(oc4ccccc4c3=O)C(=O)N2CCCN2CCOCC2)cc1 (stereo unspecified) was tested. Which “inhibition” value did it give?
**A.** 8.78% (inactive)

**Q.** For COc1ccc(C(C(C(=O)c2cccs2)N2CCOCC2)N2CCOCC2)cc1OC (stereo unspecified), which “inhibition” value is on record?
**A.** 12.8% (inactive)

**Q.** How did the “inhibition” value turn out when CN(C(=O)c1ccc(OC2CCN(S(=O)(=O)N(C)C)CC2)cc1)C1CCCCC1 was run?
**A.** 14.8% (inactive)

**Q.** How did the “inhibition” value turn out when O=C(Nc1ccccc1)NC1CCN(CCCN2C(=O)c3ccccc3C2=O)CC1 was run?
**A.** 3.41% (inactive)

**Q.** With COc1ccc(N2CCN(CCNC(=O)Nc3ccc(Cl)cc3)CC2)cc1 as the compound, how does the “inhibition” value read?
**A.** 4.05% (inactive)

**Q.** For Cc1cc2nc(C)n(CCCNC(=O)Nc3ccc(F)cc3)c2cc1C, which outcome is on record?
**A.** inactive

**Q.** COc1ccc(NC(=O)Cc2ccc(Cl)cc2)cc1NC(=O)c1ccco1 was tested. Which outcome did it give?
**A.** inactive

**Q.** Cc1ccc(NC(=O)Nc2ccc3c(c2)nc(C)n3C)cc1 was tested. Which outcome did it give?
**A.** inactive

**Q.** Which “inhibition” value does the source give for Cc1cccc2nc(C(=O)Nc3cccc(C(=O)NC4CC4)c3)cn12 here?
**A.** 2.47% (inactive)

**Q.** For CC(=O)c1cccc(NC(=O)NCCS(C)=O)c1 (stereo unspecified), which “inhibition” value is on record?
**A.** 2.03% (inactive)

**Q.** Cc1ccc(NCc2nnc(SCC(=O)N(Cc3ccccc3)C(C)(C)C)o2)c(C)c1 was tested. Which “inhibition” value did it give?
**A.** 3.38% (inactive)

**Q.** CNC(=O)C(=O)N/N=C/c1cccnc1 was tested. Which “inhibition” value did it give?
**A.** 13.2% (inactive)

**Q.** With O=C(CN(C(=O)c1cc2c(s1)CCC2)C1CCCC1)NCc1cccs1 as the compound, how does the “inhibition” value read?
**A.** 8.11% (inactive)

**Q.** For CCCc1nc2ccccc2c(=O)n1NC(=O)c1c(O)c2cccc3c2n(c1=O)CCC3, which “inhibition” value is on record?
**A.** 3.38% (inactive)

**Q.** With COC(=O)Cc1cc(=O)[nH]c(/N=C(\N)Nc2ccc(C)cc2)n1 as the compound, how does the outcome read?
**A.** inactive

**Q.** How did the outcome turn out when O=C(N/N=C\c1ccc(Cl)cc1)C1=NOC2COC3(CCN(c4ccc([N+](=O)[O-])cc4)CC3)OCC12 (stereo unspecified) was run?
**A.** inactive

**Q.** How did the “inhibition” value turn out when CCC(C)N1CC23C=CC(O2)C(C(=O)OC)C3C1=O (stereo unspecified) was run?
**A.** 2.7% (inactive)

**Q.** Which “inhibition” value does the source give for COCC(=O)Nc1sc2c(c1C(=O)OC)C(C(=O)OC)CC2 (stereo unspecified) here?
**A.** 12.8% (inactive)

**Q.** CCOC(=O)c1c2c(n(Cc3ccccc3)c1C)C(=O)C(=O)c1ccccc1-2 was tested. Which outcome did it give?
**A.** inactive

**Q.** How did the “inhibition” value turn out when CCOC(=O)C1=C(Cc2ccc(Cl)cc2)C(=O)c2ccccc2C1=O was run?
**A.** 2.34% (inactive)

**Q.** With COc1c(F)c(F)c(C(=O)Nc2ccccc2N2CCN(C(C)=O)CC2)c(F)c1F as the compound, how does the outcome read?
**A.** inactive

**Q.** How did the outcome turn out when O=C(Nc1ccccc1N1CCCCC1)c1ccccc1F was run?
**A.** inactive

**Q.** Which “inhibition” value does the source give for COc1ccc(S(=O)(=O)N(C(C)=O)c2ccc3oc(=O)sc3c2)cc1 here?
**A.** 25.9% (inactive)

**Q.** Which “inhibition” value does the source give for O=C1C(Cl)=C(Oc2ccccc2)C(=O)c2ccccc21 here?
**A.** 7.01% (inactive)

**Q.** With CC(OC(=O)c1cccc(O)c1)C(=O)N(C)Cc1ccccc1 (stereo unspecified) as the compound, how does the outcome read?
**A.** inactive

**Q.** For CC(=O)Nc1ccc(NC(=O)c2sc3nc4c(c(-c5ccc(C)cc5)c3c2N)CCC4)cc1, which “inhibition” value is on record?
**A.** 11.5% (inactive)

**Q.** With CSc1ncccc1C(=O)NCc1nnc2ccccn12 as the compound, how does the outcome read?
**A.** inactive

**Q.** How did the outcome turn out when O=C(Cn1c(NCCO)nc2ccccc21)NCC(F)(F)F was run?
**A.** inactive

**Q.** O=C(CSc1nnc(CN2CCCCC2)n1-c1ccccc1)c1ccc2c(c1)OCO2 was tested. Which “inhibition” value did it give?
**A.** 0.68% (inactive)

**Q.** With O=C(CN(C1CCCCC1)C1CCCCC1)N1CCc2ccccc2C1 as the compound, how does the “inhibition” value read?
**A.** 5.41% (inactive)

**Q.** How did the “inhibition” value turn out when CC(NC(=O)c1ccco1)C(=O)N1CCc2ccccc2C1 (stereo unspecified) was run?
**A.** 11.5% (inactive)

**Q.** For Cc1ccc([C@H]2C(C(=O)O)=CC[C@@H](c3cccc(Cl)c3)N2S(=O)(=O)c2ccc(C)cc2)cc1, which outcome is on record?
**A.** inactive

**Q.** For COc1ccccc1-n1nnnc1SCC(=O)Nc1cc(C)on1, which “inhibition” value is on record?
**A.** 1.35% (inactive)

**Q.** With O=c1cc2oc3cc(O)c(O)cc3c(-c3ccccc3O)c-2cc1O as the compound, how does the “inhibition” value read?
**A.** 10.3% (inactive)

**Q.** How did the “inhibition” value turn out when OC(CN1CCCCC1)CN1CCCCC1 was run?
**A.** 9.46% (inactive)

**Q.** CS(=O)(=O)N(CC(=O)N1CCN(Cc2ccccc2)CC1)c1ccc2c(c1)OCCO2 was tested. Which outcome did it give?
**A.** inactive

**Q.** How did the “inhibition” value turn out when CSCCC(CO)NC(=O)OCc1ccccc1 (stereo unspecified) was run?
**A.** 2.7% (inactive)

**Q.** Which “inhibition” value does the source give for C[C@H](NC(=O)OCc1ccccc1)C(=O)NNC(=O)[C@H](C)NC(=O)OCc1ccccc1 here?
**A.** 16.5% (inactive)

**Q.** How did the outcome turn out when O=C(Nc1nnc(C2CC2)o1)c1ccc(S(=O)(=O)N2CCCc3ccccc32)cc1 was run?
**A.** inactive
